# Measurements published in article PMC12820563, “FoxP3 forms a head-to-head dimer in vivo and stabilizes its multimerization on adjacent microsatellites”.
# The full ranking holds about 16,000 sequences; the median of “rpm ratio (pull-down/input)” is about 0.5, and the highest 2% start at about 5.5. The full list was thinned out, with the highest values kept by preference.
# Molecular target: T1, MBP-FoxP3dN (Mus musculus, UniProt Q99JB6 188-423)
# T1 sequence: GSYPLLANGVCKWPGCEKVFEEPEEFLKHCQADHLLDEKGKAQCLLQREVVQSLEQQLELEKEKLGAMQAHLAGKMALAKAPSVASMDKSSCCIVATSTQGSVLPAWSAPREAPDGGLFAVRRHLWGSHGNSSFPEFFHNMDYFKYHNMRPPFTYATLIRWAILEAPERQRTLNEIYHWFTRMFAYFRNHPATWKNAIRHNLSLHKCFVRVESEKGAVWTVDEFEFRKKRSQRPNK
# Experiment: PD-seq (MBP pull-down with sequencing); 20 mM Tris-HCl pH 7.5, 100 mM NaCl, 1.5 mM MgCl2, 0.4 uM protein, 0.1 uM dsDNA library, 30 min, room temperature, amylose pull-down; high values mean tight binding
# Conditions: protein: recombinant; tags: His6-MBP; chain copies: 2; dsDNA, one strand shown
# Outline: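 His6-MBP-tagged mouse FoxP3 or FoxP1 fragment lacking the N-terminus, expressed in E. coli, was mixed at 0.4 µM with 0.1 µM Klenow-filled double-stranded degenerate DNA library. Incubation was 30 min at room temperature in Tris pH 7.5 buffer with NaCl and MgCl2. Complexes were caught on amylose resin and washed three times; DNA was released with proteinase K, PCR-barcoded and Illumina-sequenced. Binding is reads-per-million enrichment, pull-down over input, with replicates pooled.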
row,Sequence,binding signal
1,GATGATTGTTCTCCCAGCTGATGAATTCAGCTGTTCGAGTAAACAAATTTTCCTAATCTTTCTGTTCAAGCGCCATCTAC,1.19 RPM ratio (pull-down/input)
2,GATGATTGTTCTCCCAGCTGATGAATTTGATTGCTCGAGTAAACAAATTTTCCTAATCTTTCTGTTCAAGCGCCATCTAC,5.45 RPM ratio (pull-down/input)
3,GATGATTGTTCTCCCAGCTGATGAATTTTTAGCATCGAGTAAACAAATTTTCCTAATCTTTCTGTTCAAGCGCCATCTAC,0.918 RPM ratio (pull-down/input)
4,GATGATTGTTCTCCCAGCTGATGAATTGTTTCTGTCGAGTAAACAAATTTTCCTAATCTTTCTGTTCAAGCGCCATCTAC,1 RPM ratio (pull-down/input)
5,GATGATTGTTCTCCCAGCTGATGAATTTGTTGGGTCGAGTAAACAAATTTTCCTAATCTTTCTGTTCAAGCGCCATCTAC,7.61 RPM ratio (pull-down/input)
6,GATGATTGTTCTCCCAGCTGATGAATTCCTCGCTTCGAGTAAACAAATTTTCCTAATCTTTCTGTTCAAGCGCCATCTAC,0.285 RPM ratio (pull-down/input)
7,GATGATTGTTCTCCCAGCTGATGAATTCTTGACTTCGAGTAAACAAATTTTCCTAATCTTTCTGTTCAAGCGCCATCTAC,0.38 RPM ratio (pull-down/input)
8,GATGATTGTTCTCCCAGCTGATGAATTCAACTGATCGAGTAAACAAATTTTCCTAATCTTTCTGTTCAAGCGCCATCTAC,0.332 RPM ratio (pull-down/input)
9,GATGATTGTTCTCCCAGCTGATGAATTTCTGTCCTCGAGTAAACAAATTTTCCTAATCTTTCTGTTCAAGCGCCATCTAC,0.313 RPM ratio (pull-down/input)
10,GATGATTGTTCTCCCAGCTGATGAATTGTAACCATCGAGTAAACAAATTTTCCTAATCTTTCTGTTCAAGCGCCATCTAC,1.1 RPM ratio (pull-down/input)
11,GATGATTGTTCTCCCAGCTGATGAATTGTCCTACTCGAGTAAACAAATTTTCCTAATCTTTCTGTTCAAGCGCCATCTAC,0.368 RPM ratio (pull-down/input)
12,GATGATTGTTCTCCCAGCTGATGAATTTTTTTATTCGAGTAAACAAATTTTCCTAATCTTTCTGTTCAAGCGCCATCTAC,0.313 RPM ratio (pull-down/input)
13,GATGATTGTTCTCCCAGCTGATGAATTCTGGGGGTCGAGTAAACAAATTTTCCTAATCTTTCTGTTCAAGCGCCATCTAC,0.456 RPM ratio (pull-down/input)
14,GATGATTGTTCTCCCAGCTGATGAATTTTGATATTCGAGTAAACAAATTTTCCTAATCTTTCTGTTCAAGCGCCATCTAC,3.34 RPM ratio (pull-down/input)
15,GATGATTGTTCTCCCAGCTGATGAATTATGTATGTCGAGTAAACAAATTTTCCTAATCTTTCTGTTCAAGCGCCATCTAC,4.99 RPM ratio (pull-down/input)
16,GATGATTGTTCTCCCAGCTGATGAATTGTTTTGCTCGAGTAAACAAATTTTCCTAATCTTTCTGTTCAAGCGCCATCTAC,3.65 RPM ratio (pull-down/input)

row,Sequence,binding signal
1,GATGATTGTTCTCCCAGCTGATGAATTGTATTGTTCGAGTAAACAAATTTTCCTAATCTTTCTGTTCAAGCGCCATCTAC,6.04 RPM ratio (pull-down/input)
2,GATGATTGTTCTCCCAGCTGATGAATTTCGCCACTCGAGTAAACAAATTTTCCTAATCTTTCTGTTCAAGCGCCATCTAC,5.74 RPM ratio (pull-down/input)
3,GATGATTGTTCTCCCAGCTGATGAATTACTCTGCTCGAGTAAACAAATTTTCCTAATCTTTCTGTTCAAGCGCCATCTAC,0.3 RPM ratio (pull-down/input)
4,GATGATTGTTCTCCCAGCTGATGAATTGCGCATCTCGAGTAAACAAATTTTCCTAATCTTTCTGTTCAAGCGCCATCTAC,8.03 RPM ratio (pull-down/input)
5,GATGATTGTTCTCCCAGCTGATGAATTCCACCTATCGAGTAAACAAATTTTCCTAATCTTTCTGTTCAAGCGCCATCTAC,0.432 RPM ratio (pull-down/input)
6,GATGATTGTTCTCCCAGCTGATGAATTGATCAAGTCGAGTAAACAAATTTTCCTAATCTTTCTGTTCAAGCGCCATCTAC,0.245 RPM ratio (pull-down/input)
7,GATGATTGTTCTCCCAGCTGATGAATTTGATTTCTCGAGTAAACAAATTTTCCTAATCTTTCTGTTCAAGCGCCATCTAC,4.02 RPM ratio (pull-down/input)
8,GATGATTGTTCTCCCAGCTGATGAATTGTAATCTTCGAGTAAACAAATTTTCCTAATCTTTCTGTTCAAGCGCCATCTAC,0.84 RPM ratio (pull-down/input)
9,GATGATTGTTCTCCCAGCTGATGAATTTTTTTGCTCGAGTAAACAAATTTTCCTAATCTTTCTGTTCAAGCGCCATCTAC,0.366 RPM ratio (pull-down/input)
10,GATGATTGTTCTCCCAGCTGATGAATTTTTACGATCGAGTAAACAAATTTTCCTAATCTTTCTGTTCAAGCGCCATCTAC,0.226 RPM ratio (pull-down/input)
11,GATGATTGTTCTCCCAGCTGATGAATTGTGCCGATCGAGTAAACAAATTTTCCTAATCTTTCTGTTCAAGCGCCATCTAC,1.02 RPM ratio (pull-down/input)
12,GATGATTGTTCTCCCAGCTGATGAATTATTTTACTCGAGTAAACAAATTTTCCTAATCTTTCTGTTCAAGCGCCATCTAC,0.529 RPM ratio (pull-down/input)
13,GATGATTGTTCTCCCAGCTGATGAATTATGGCTCTCGAGTAAACAAATTTTCCTAATCTTTCTGTTCAAGCGCCATCTAC,0.643 RPM ratio (pull-down/input)
14,GATGATTGTTCTCCCAGCTGATGAATTTAGTATATCGAGTAAACAAATTTTCCTAATCTTTCTGTTCAAGCGCCATCTAC,2.93 RPM ratio (pull-down/input)
15,GATGATTGTTCTCCCAGCTGATGAATTGTTCAACTCGAGTAAACAAATTTTCCTAATCTTTCTGTTCAAGCGCCATCTAC,0.485 RPM ratio (pull-down/input)
